# Compound activity deposited in PubChem BioAssay by National Center for Advancing Translational Sciences (NCATS).
# TDP1 cell CPT = DT40-hTDP1 cell growth loss with CPT; chicken DT40 Tdp1-/-;hTDP1 cells + 20 nM CPT, ATP luminescence, 48 h; Potency, µM (series often up to 46.2 µM), for the others: at the highest dose activity change, negative = growth inhibition, usual class: inhibitors; hit rate 12% among 420,000; note: potency is the fitted concentration of half-maximal effect; nearly all actives have a fitted effect of over 55% in size
#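 Chicken DT40 Tdp1-/- cells complemented with human TDP1, 400 cells/well, exposed to compounds plus 20 nM camptothecin for at least 48 h at 37 C; viability read as ATP content by CellTiter-Glo luminescence.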
# HT1080 IDH1KD tx = kills HT-1080 cells with IDH1 knockdown | HT-1080 IDH1 knockdown viability, ATP luminescence, 48 h | Potency, µM (highest dose often 46.1 µM), inactives show at the top dose activity, negative = toxicity, actives largely listed as cytotoxic | hit rate 2% among 360,000;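 note: potency is the fitted concentration of half-maximal effect; 0% = DMSO wells and -100% = cell-free medium wells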
#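 IDH1KD HT-1080 cells, 750/well, RPMI + 5% FBS; compound pinned after 2 h settling; 48 h, 37 °C; CellTiter-Glo luminescence; % activity normalised to DMSO and no-cell wells; curves fitted, classed by r2 and efficacy.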
# HT1080NT lethal = kills 2HG-producing HT-1080-NT fibrosarcoma cells | HT-1080-NT fibrosarcoma viability, CellTiter-Glo ATP luminescence, 48 h | Potency, µM (doses to about 46.1 µM), for inactives: top-dose activity, negative = less viability, actives largely listed as cytotoxic | hit rate 1.6% among 360,000 | AID 686970;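 note: NT is the 2HG producing partner of a matched IDH1 knockdown line; potency is the fitted concentration of half-maximal effect; 0% = DMSO-treated cells and -100% = media-only wells without cells; nearly all actives have a fitted effect of over 55% in size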
#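 HT-1080-NT fibrosarcoma cells (2HG-overproducing), 750 cells/well in RPMI with 5% FBS, dosed after 2 h and incubated 48 h at 37C. CellTiter-Glo luminescence normalized to DMSO and no-cell wells; concentration-response curves fitted and classed.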
# TDP1 cell noCPT = qHTS for Inhibitors of human tyrosyl-DNA phosphodiesterase 1 (TDP1): qHTS in cells in absence of CPT; DT40 Tdp1-/- hTDP1 cells, no CPT, ATP luminescence, 48 h; Potency, µM (series often up to 46.2 µM), for inactives: at the highest dose activity change, negative = growth inhibition, actives largely listed as inhibitors; hit rate 15% among 420,000; AID 686978, 2013; note: potency is the fitted concentration of half-maximal effect; nearly all actives have a fitted effect of over 55% in size
#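 Seeded 400 DT40-hTDP1 cells/well (vehicle DMSO, no 20 nM CPT); pinned compounds; ≥48 hr at 37 °C; CellTiter-Glo luminescence as viability measure.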
# IL-1B inflam inh = inhibitors of inflammasome signaling (IL-1 beta secretion) | THP-1 LPS/ATP IL-1B secretion, AlphaLISA, 16 h; hits give low values | activity change, % at 57.5 µM | hit rate 4.7% among 360,000; in the data active = activity change below about -50%; inconclusive = mostly about -30% to -49%
#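 Secreted IL-1B measured by AlphaLISA bead assay after 16 h compound exposure of THP-1 cells; compounds (final up to 57.5 uM) added 1 h before LPS (250 ng/mL) and ATP (1.25 mM) stimulation; lower signal means less secretion.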
# * hit, by the source's call; ? = inconclusive; · = no result shown; [ ] = remark or other dose. Hits are enriched below; roughly 19% of the tested compounds scored in any of these assays. Unless noted, calls come from the whole dose curve; as a rule, active = well fitted curve in the direction sought with a large enough effect; inconclusive = small, poorly fitted or top-dose-only effect, or another doubt; inactive = no such curve, though single readings can be large; an effect the other way counts as inactive or inconclusive. Unless noted, % is set by controls: 0 for no effect and ±100 for the full control effect.
SMILES,TDP1 cell CPT,HT1080 IDH1KD tx,HT1080NT lethal,TDP1 cell noCPT,IL-1B inflam inh
O/N=C1\CC/C(=N\O)c2nn(-c3ccc(Cl)cc3Cl)nc21,25.9µM*,-18.0%,-23.4%,?,-50.9*
CCOC(=O)c1nn(-c2ccccc2)c(=O)c2c(N)scc12,8.2µM*,1.4%,1.8%,14.6µM*,18.6
COc1ccc(Cl)cc1-c1cc(C(=O)NC2CCCCC2)[nH]n1,?,?,?,?,-12.0
C1CCc2c(c(N3CCOCC3)nc3sc4c(N5CCOCC5)nnnc4c23)C1,6.6%,22.8%,20.6%,-2.5%,10.3
Cc1ncc2c(c1CNC(=O)c1ccc3c(c1)OCO3)CCN(C(=O)c1coc3c1C(=O)CCC3)C2,11.7%[9.04 µM],·,·,-16.1%,·
Cc1cc2oc(C(=O)N(Cc3ccco3)Cc3ccccc3Cl)c(C)c2cc1C,?,·,·,14.6µM*,·
CC1Cc2cc(S(=O)(=O)N3CCN(c4ccccc4F)CC3)ccc2N1C(=O)C1CC1 (stereo unspecified),?,-21.6%,-20.3%,23.1µM*,-29.4
COc1cccc(NC(C(=O)Nc2cccc(C(C)=O)c2)c2ccccc2)c1 (stereo unspecified),-24.2%,-14.9%,1.0%,?,7.8
CC1CCN(c2cc3c(cc2F)c(=O)c(S(=O)(=O)c2cccc(Cl)c2)cn3Cc2ccccc2)CC1,12.4%,·,·,-16.5%,·
CC(=O)N1c2c(cc(Br)cc2S(=O)(=O)N2CCN(c3ccccc3F)CC2)CC1C (stereo unspecified),-24.7%,-16.0%,-26.3%,?,-8.6
CC1=CC(C)(C)[N+](C)(C)c2ccc(C)cc21,?,-7.1%,-11.0%,18.4µM*,40.9
Cc1nn(-c2ccccc2)c(N)c1N=Nc1ccc2ccccc2c1,-8.0%,-9.2%,-9.3%,?,-1.5
CCOc1ccc2oc(=O)cc(CN3CCN(Cc4ccc(F)cc4)CC3)c2c1,16.4µM*,·,·,23.1µM*,·
COCCCNC(=O)/C(C#N)=C/c1c(N2CCN(c3cccc(Cl)c3)CC2)nc2c(C)cccn2c1=O,?,0.8%,3.0%,?,-66.3*
O=S(=O)(Nc1cccc2c1CCCC2)c1ccc(Cl)cc1,?,-9.2%,-0.3%,?,?
CCCOc1ccc(C2c3c(oc4ccccc4c3=O)C(=O)N2c2nnc(C(C)C)s2)cc1 (stereo unspecified),-2.6%,·,·,-1.6%,·
COc1ccccc1CNc1nc(NCc2ccccc2)nc2ccsc12,23.1µM*,18.4µM*,25.9µM*,14.6µM*,-100.3*
CCC1CN(C(=O)Nc2cccc(C)c2)c2cc(C)ccc2O1 (stereo unspecified),?,-10.7%,0.0%,20.6µM*,-0.4
CCOC(=O)c1cc(S(=O)(=O)N2CCCC2)cn1C,-3.2%,-3.1%,-1.0%,-22.3%,-0.4
CCOc1ccccc1-c1cc(-c2n[nH]c(=S)n2CC)c2ccccc2n1,?,0.6%,-6.4%,18.4µM*,9.4
COc1ccc(NC(=O)N(C)C[C@H]2Oc3cc(Br)ccc3S(=O)(=O)N([C@H](C)CO)C[C@@H]2C)cc1,?,-6.9%,-15.1%,?,10.9
CC(=O)c1cccc2c(O)c(C3=Nc4ccccc4C3=O)[nH]c12,18.4µM*,?,-23.5%,14.6µM*,-18.3
COc1ccc(N2CCN(C(=O)C3CCCN(S(=O)(=O)c4ccc(F)cc4)C3)CC2)cc1 (stereo unspecified),10.3µM*,-8.2%,-2.6%,8.2µM*,-13.1
C[C@@H]1CN([C@@H](C)CO)S(=O)(=O)c2ccc(Br)cc2O[C@H]1CN(C)C(=O)C1CCC1,?,-7.7%,5.6%,16.4µM*,-17.4
CCOc1cc(C(=O)Nc2ccc(N3CCOCC3)cc2)cc(Br)c1OC,?,?,?,25.9µM*,-0.4
CCOC(=O)C(C(=O)OCC)N(C#N)c1nc(N(C)C)nc(N(C)C)n1,10.3%,-21.8%,-20.9%,-11.6%,-99.7*
COc1cc(OC)cc(C(=O)Nc2nc3ccc(S(C)(=O)=O)cc3s2)c1,-24.9%,-21.5%,-19.7%,?,58.4
O=S(=O)(c1ccc(Cl)s1)N1CCN(C/C=C/c2ccccc2)CC1,16.4µM*,-18.8%,-8.6%,?,-10.7
